HP1b chromo inh: HTS for Inhibitors of HP1-beta Chromodomain Interactions with Methylated Histone Tails | Chromobox protein homolog 1 (Homo sapiens), P83916 | AlphaScreen HP1-beta / biotin-H3K9me3 peptide binding | Potency, µM (doses to about 114 µM), for the others: at the highest dose activity change, negative = inhibition, usual class: inhibitors | hit rate 0.56% among 390,000 | AID 540317, 2011; note: nearly all actives have a fitted effect of over 70% in size
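HP1-beta protein (50 nM final) preincubated 30 min at room temperature with biotinylated H3(1-18)K9me3 peptide (50 nM) in PBS pH 7.4, 0.01% Tween-20, then compound added for 30 min. AlphaScreen streptavidin donor/nickel chelate acceptor beads (10 ug/mL final), 30 min dark, luminescence read.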
G9a inh: qHTS Assay for Inhibitors of Histone Lysine Methyltransferase G9a; Histone-lysine N-methyltransferase EHMT2 (Homo sapiens), Q96KQ7; AID 504332, 2011; G9a H3K9 monomethylation, AlphaScreen, 2 h; Potency, µM (top dose mostly 102 µM), inactives show at the highest dose activity, negative = inhibition, usual class: inhibitors; hit rate 8.8% among 350,000; note: % is set by controls: 0 for no effect and ±100 for the full control effect; nearly all actives have a fitted effect of over 75% in size
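Using a bead-based AlphaScreen, monomethylated H3K9 product from 2 h room-temperature reactions (G9a 20 nM, peptide 500 nM, SAM 20 uM) was detected with 0.5 ug/mL rabbit anti-H3K9me1 antibody.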
Sfp PPTase inh: qHTS Assay for Inhibitors of Bacillus subtilis Sfp phosphopantetheinyl transferase (PPTase) | 4'-phosphopantetheinyl transferase ffp (Bacillus subtilis), Q9F4F7 | Biochemical Sfp PPTase activity, qHTS | Potency, µM, inactives show largest response in the series, negative = inhibition, most hits filed as inhibitors | hit rate 3.5% among 310,000;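 note: the enzyme is Sfp with the accession as filed and its product quenches rhodamine fluorescence; 0% = enzyme reaction without inhibitor and -100% = no enzyme wells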
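Compounds were incubated with enzyme (final 15 nM) for 15 min at room temperature before substrate addition started the reaction. Fluorescence at 525 nm excitation, 598 nm emission was recorded immediately and after 30 minutes.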
L3MBTL1 block: qHTS Assay for the Inhibitors of L3MBTL1. AID 485360, 2010. Potency, µM (titrated, usually from 57.1 µM), for the others: top-dose activity, negative = inhibition, most hits filed as inhibitors. Lethal(3)malignant brain tumor-like protein 1 (Homo sapiens), Q9Y468. hit rate 0.66% among 230,000. AlphaScreen L3MBTL1–H3K9me1 peptide binding; note: % is set by controls: 0 for no effect and ±100 for the full control effect; nearly all actives have a fitted effect of over 60% in size
Target sequence (Q9Y468 whole entry, looked up): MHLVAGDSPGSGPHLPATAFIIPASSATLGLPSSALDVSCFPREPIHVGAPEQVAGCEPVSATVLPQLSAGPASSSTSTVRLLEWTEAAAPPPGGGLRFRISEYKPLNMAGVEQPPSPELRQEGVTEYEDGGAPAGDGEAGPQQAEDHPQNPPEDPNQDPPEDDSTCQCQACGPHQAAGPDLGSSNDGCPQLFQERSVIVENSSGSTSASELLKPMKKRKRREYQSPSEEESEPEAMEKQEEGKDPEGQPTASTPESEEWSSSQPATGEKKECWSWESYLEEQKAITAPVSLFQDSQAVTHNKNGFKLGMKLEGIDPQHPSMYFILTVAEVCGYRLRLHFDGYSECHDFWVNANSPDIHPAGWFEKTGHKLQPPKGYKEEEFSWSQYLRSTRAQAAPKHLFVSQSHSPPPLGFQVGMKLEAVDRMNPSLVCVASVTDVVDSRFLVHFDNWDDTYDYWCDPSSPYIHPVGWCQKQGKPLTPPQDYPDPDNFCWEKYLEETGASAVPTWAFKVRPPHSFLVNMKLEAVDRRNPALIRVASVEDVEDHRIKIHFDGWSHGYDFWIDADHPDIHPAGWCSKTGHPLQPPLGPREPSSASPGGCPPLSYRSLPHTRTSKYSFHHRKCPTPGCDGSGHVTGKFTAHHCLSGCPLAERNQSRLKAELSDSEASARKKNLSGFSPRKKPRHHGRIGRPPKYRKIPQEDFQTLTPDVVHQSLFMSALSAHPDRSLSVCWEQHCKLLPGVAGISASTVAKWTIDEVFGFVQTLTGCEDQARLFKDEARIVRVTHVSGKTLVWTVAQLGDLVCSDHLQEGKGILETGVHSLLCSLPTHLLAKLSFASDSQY
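AlphaScreen proximity signal between nickel-chelate acceptor and streptavidin donor beads (final 10 ug/mL) reports binding of 50 nM L3MBTL1 to 75 nM biotin-H3 K9me1 peptide; complex incubated with compounds 30 min at room temperature; cefsulodin titration as control.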
JMJD2A Tudor inh: qHTS Assay for Inhibitors of JMJD2A-Tudor Domain. AID 504339, 2011. Potency, µM (top dose mostly 114 µM), for inactives: at the top dose activity change, negative = inhibition, usual class: inhibitors. hit rate 4.4% among 390,000. Lysine-specific demethylase 4A (Homo sapiens), O75164. AlphaScreen JMJD2A-Tudor / H3K4me3 peptide binding; note: % is set by controls: 0 for no effect and ±100 for the full control effect; nearly all actives have a fitted effect of over 50% in size
BAZ2B inh: qHTS Assay for Inhibitors of BAZ2B; Bromodomain adjacent to zinc finger domain protein 2B (Homo sapiens), Q9UIF8; AlphaScreen BAZ2B-H3K14Ac peptide displacement; Potency, µM (highest dose often 114 µM), inactives show top-dose activity change, negative = inhibition, usual class: inhibitors; hit rate 4.4% among 360,000; AID 504333, 2011; note: % is set by controls: 0 for no effect and ±100 for the full control effect; nearly all actives have a fitted effect of over 60% in size
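Multi-concentration screen (max 110 uM) measuring displacement of acetylated histone H3 peptide from BAZ2B by AlphaScreen, using 50 nM protein, 50 nM peptide and 10 ug/mL streptavidin donor plus Ni-chelate acceptor beads.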
The depositor's hits bear a star; ? = inconclusive; · = not tested or not shown; [ ] = another dose, or the depositor's remark. Shown are actives, neighbours in structure and some others; about 12% of the full set was active somewhere. Calls come from the whole dose curve; as a rule, active = well fitted curve in the direction sought with a large enough effect; inconclusive = small, poorly fitted or top-dose-only effect, or another doubt; inactive = no such curve, though single readings can be large; an effect the other way counts as inactive or inconclusive. Potency is the fitted concentration of half-maximal effect.

SMILES	HP1b chromo inh	G9a inh	Sfp PPTase inh	L3MBTL1 block	JMJD2A Tudor inh	BAZ2B inh
CCOc1ccc(S(=O)(=O)N2CCOCC2)cc1[N+](=O)[O-]	27.9%	-3.5%	16.2%	0.8%	-8.8%	-0.1%
CC(C)C(=O)Nc1ccccc1-c1nc2ccccc2[nH]c1=O	19.1%	?	11.6%	·	-13.6%	-19.3%
CC1CCc2cc(F)ccc2N1C(=O)C1(C)CC1(Cl)Cl (stereo unspecified)	29.2%	-3.7%[2.33 µM]	0.6%	·	7.2%	-5.5%
Cc1ccc(N=C2C(=S)N(c3ccc(C)cc3)C(=N)N2/N=C/c2ccc(Cl)cc2)cc1	3.55µM*	?	39.8µM*	-23.5%	?	?
O=C(OCc1cc(=O)n2nc(-c3cccs3)sc2n1)c1ccccc1	-26.1%	32.0%[59 µM]	·	·	-33.3%	-31.9%
O=C(c1ccco1)C(O)c1ccco1 (stereo unspecified)	22.0%	50.1µM*	12.3%	·	-9.9%	-12.8%
COc1ccc(C)cc1NC(=O)CC1NCCNC1=O (stereo unspecified)	20.1%	10.9%[59 µM]	·	·	-10.4%	-5.0%
CCOc1cccc2cc(C(=O)Oc3ccc(OC)cc3)c(=O)oc12	12.3%	20µM*	?	-8.0%	-28.6%	-25.3%
Cc1ccc(-c2cc(C3C4C=CCC(C)C4C(=O)N3Cc3ccccc3)ccc2F)cc1 (stereo unspecified)	17.8%	·	-15.0%	·	-11.7%	·
CCc1cccc(OCCn2ccnc2)c1	?	8.91µM*	-5.4%	-3.5%	11.2µM*	50.1µM*
CN1CCN(C(=S)NC(=O)c2ccc(Br)cc2)CC1	25.3%	39.8µM*	?	-3.6%	-16.6%	-17.6%
Cc1c(C)n(C)c2ccc(C(=O)NCCCN3CCCCC3)cc12	-3.2%	?	4.8%	·	?	-27.0%[57.1 µM]
CCCCN1C(=O)CN(C2CCCCCC2)C(=O)C1c1ccc(OCC)c(OC)c1 (stereo unspecified)	34.0%	2.1%[59 µM]	·	·	-14.1%	-0.6%
COc1cc(/C=N/N2CCN(C3c4ccccc4-c4ccccc43)CC2)cc(OC)c1OC	?	50.1µM*	?	-1.1%	?	-38.6%
COc1ccc(CN2CCNC(=O)C2CC(=O)N(C)Cc2nc(C)cs2)c(OC)c1 (stereo unspecified)	8.5%	50.1µM*	5.4%	·	-8.0%	-32.6%
COc1ccc(/C=C(\C#N)C(=O)Nc2cc(S(=O)(=O)N3CCOCC3)ccc2N2CCCC2)cc1	?	7.94µM*	35.5µM*	-9.5%	?	?
O=C1C(=O)c2ccccc2C(O)=C1CCCCl	36.0%	·	-26.5%	-19.9%	-22.9%	?
CCOc1cc(N2CCOCC2)c(OCC)cc1NC(=O)C1CCCC1	8.6%	7.94µM*	8.0%	·	-7.6%	-2.8%
CCOc1ccc(NC(=O)CSc2ccc(-c3ccco3)nn2)cc1	11.5%	?	-11.7%	·	-24.3%	-4.0%
COc1ccc(/C(C)=N/NC(=O)c2nnn(-c3nonc3N)c2-c2ccccc2)cc1	26.2%	50.1µM*	-22.0%	·	-7.0%	?
CCOc1cc(CNCc2cccs2)cc(Br)c1OC	42.7%	-22.6%	2.7%	12.1%	7.9%	7.8%
CCC(Oc1ccccc1)C(=O)Nc1cc(C(F)(F)F)ccc1N1CCOCC1 (stereo unspecified)	55.1%	-6.2%[12.7 µM]	·	19.6%	43.8%	12.5%
Cc1cc(C)n(-c2ccc(C(=O)Nc3cc(S(=O)(=O)N(C)C)ccc3Cl)cc2)n1	29.8%	79.4µM*	15.3%	13.2%	?	5.1%
Cc1ccc(-c2cc(-c3ccco3)c3c(N)c(C(=O)NN)oc3n2)cc1	-1.4%	·	?	17.9%	?	?
CC/C=C/C(=O)N1CC2(CC(c3cccc(NC(=O)COc4ccc(Cl)cc4)c3)=NO2)C[C@H]1C(N)=O (stereo partly specified)	22.5%	17.4%[12.7 µM]	-5.0%	·	-19.1%	?
SMILES	HP1b chromo inh	G9a inh	Sfp PPTase inh	L3MBTL1 block	JMJD2A Tudor inh	BAZ2B inh
O=C1NN(c2cccc(Br)c2)C(=O)/C1=C\c1ccc(O)cc1	1.9%	3.55µM*	-6.5%	·	-25.4%	-35.8%
CCSc1nc2sc3c(c2c(=O)[nH]1)CCCC3	20.4%	0.7%[59 µM]	9.3%	-9.6%	4.6%	-2.1%
Cc1ccc(-n2c(CCc3nc4ccccc4[nH]3)n[nH]c2=S)cc1	-2.2%	?	21.4%	-0.3%	7.94µM*	-5.6%
S=c1nc(C2CCCCC2)[nH][nH]1	-45.9%	?	56.2µM*	-1.8%	5.01µM*	1.2%
CCOC(=O)c1c(NC(=O)c2cc(-c3ccc(OC)cc3)on2)sc(C)c1C	-4.5%	8.91µM*	·	·	14.3%	-1.3%
CCCCNC(=S)N(CCN(C)C)Cc1cc2cc3c(cc2[nH]c1=O)OCCO3	37.9%	·	-1.8%	2.4%	-16.4%	-5.9%
COc1ccc(Nc2ccc(S(=O)(=O)N3CCCCC3)cc2[N+](=O)[O-])cc1Cl	?	7.08µM*	8.3%	?	5.62µM*	8.91µM*
Clc1ccc(Cn2cc3c(n2)-c2cc4ccccc4n2C3)cc1	37.4%[57 µM]	·	·	·	3.8%[57.1 µM]	·
CO/C=C\C=C/c1nnn(-c2ccc(Cl)cc2)n1	43.7%	50.1µM*	4.47µM*	-9.3%	-5.6%	-10.5%
COc1cc(/C=N/N2C(C)CCCC2C)cc(Br)c1O (stereo unspecified)	-15.6%	?	?	0.0%	-31.0%	·
O=C1CC(Sc2ncccn2)C(=O)N1c1ccccc1 (stereo unspecified)	62.7%	?	-2.5%	·	-1.3%	-5.8%
Cn1c(-c2cc3c(C(F)(F)F)nn(C)c3s2)n[nH]c1=S	-10.8%	31.6µM*	?	-6.5%	11.2µM*	-35.0%
Cc1cc(C(=O)NC(C)CCC(C)C)c2ccccc2n1 (stereo unspecified)	37.6%	44.7µM*	7.3%	·	-13.7%	10.7%
CCC(C)(C)C(=O)O[C@@H]1C[C@@H](C)C=C2C=C[C@H](C)[C@H](CC[C@@H]3C[C@@H](O)CC(=O)O3)[C@H]21	·	·	6.3%	·	·	·
